Laboratory results taken from PubChem BioAssay (EPA / NIEHS).
Calls of active or inactive are those of the source. How the source made its calls: active means hit-call score of the fitted dose curve at least 0.9, where 1 is the maximum; inactive means score below 0.9.

Assay: CCTE_Harrill_HTTr_Apoptosis_MCF7: CCTE's 6-hour Apoptosis Assessment for the High-Throughput Transcriptomics (HTTr) Platform, in MCF-7 cells cultured in DMEM + 10% fetal bovine serum, Harrill Lab (AID 2284011)
Excerpt: This is a cell-based assay that evaluates apoptosis using high content imaging to evaluate activation of caspase-3/7 using the CellEvent Caspase 3/7 Green detection reagent in 384-well format.One of seven assay components measured from the CCTE_Harrill_HTTr_Apoptosis assay. This was part of a full screening experiment. This is a cell-based assay that evaluates apoptosis in MCF-7 cells cultured in DMEM + 10% fetal bovine serum. High content imaging is used to evaluate activation of caspase-3/7 using the CellEvent Caspase 3/7 Green detection reagent. Measurements are taken at 6 hours after chemical dosing in 384-well format.The assay component endpoint CCTE_Harrill_HTTr_Apoptosis_MCF7 was analyzed with bidirectional fitting relation to DMSO as the negative control and baseline of activity. Using a type of viability reporter, gain-of-signal activity can be used to evaluate activation of caspase-3/7 using the CellEvent Caspase 3/7 Green detection reagent to understand changes in apoptosis. To generalize the intended target to other relatable targets, this assay endpoint is annotated to cell cycle, where the subfamily is apoptosis.
Chemicals were tested in MCF7 cells in an eight point dilution series with a six hour exposure duration.

Row | SMILES | outcome
1 | COc1ccc(-c2ccccc2)cc1NNC(=O)OC(C)C | inactive
2 | OC(c1ccc(Cl)cc1)(c1ccc(Cl)cc1)C(Cl)(Cl)Cl | inactive
3 | COC(=O)NC(=S)Nc1ccccc1NC(=S)NC(=O)OC | inactive
4 | COCc1cnc(C2=NC(C)(C(C)C)C(=O)N2)c(C(=O)O)c1 (stereo not given) | inactive
5 | O=C(Nc1ccccc1-c1ccc(Cl)cc1)c1cccnc1Cl | inactive
6 | CCOC(=O)C(C)OC(=O)c1cc(Oc2ccc(C(F)(F)F)cc2Cl)ccc1[N+](=O)[O-] (stereo not given) | inactive
7 | Nc1c(Cl)c(Cl)nc(C(=O)O)c1Cl | inactive
8 | O=c1n(Cl)c(=O)n(Cl)c(=O)n1Cl | inactive
9 | CCCC(=NOCC)C1=C(O)CC(CC(C)SCC)CC1=O (stereo not given) | inactive
10 | CNC(=O)Oc1cccc2ccccc12 | inactive
11 | CCCN(CC)CC1COC2(CCC(C(C)(C)C)CC2)O1 (stereo not given) | inactive
12 | COP(=O)(OC)O/C(C)=C/C(=O)N(C)C | inactive
13 | Cc1cc(C)nc(Nc2ccccc2)n1 | inactive
14 | COC(=O)N(C(=O)N1CO[C@@]2(C(=O)OC)Cc3cc(Cl)ccc3C2=N1)c1ccc(OC(F)(F)F)cc1 | inactive
15 | CCOP(=O)(OCC)Oc1nc(Cl)c(Cl)cc1Cl | inactive
16 | CC1(C)CON(Cc2ccccc2Cl)C1=O | inactive
17 | CCN(CC)c1nc(C)cc(OP(=S)(OC)OC)n1 | inactive
18 | C=CCOC(=O)C(C)(C)OC(=O)c1cc(-n2c(=O)cc(C(F)(F)F)n(C)c2=O)ccc1Cl | inactive
19 | Clc1cccc(C(Cl)(Cl)Cl)n1 | inactive
20 | CCCCC(C#N)(Cn1cncn1)c1ccc(Cl)cc1 (stereo not given) | inactive

Row | SMILES | outcome
21 | Nc1c(Cl)c(F)nc(OCC(=O)O)c1Cl | inactive
22 | CCSC(=O)N1CCCCCC1 | inactive
23 | CCCCOCN(C(=O)CCl)c1c(CC)cccc1CC | inactive
24 | CC(C)Nc1nc(Cl)nc(NC(C)C)n1 | inactive
25 | CCOc1nc(C(Cl)(Cl)Cl)ns1 | inactive
26 | N#CN=C1SCCN1Cc1ccc(Cl)nc1 | inactive
27 | CS(=O)(=O)c1cc(C(F)(F)F)ccc1C(=O)c1cnoc1C1CC1 | inactive
28 | CCOc1cc(C(C)(C)C)ccc1C1COC(c2c(F)cccc2F)=N1 (stereo not given) | inactive
29 | COC(=O)c1c(C(F)F)nc(C(F)(F)F)c(C2=NCCS2)c1CC(C)C | inactive
30 | N#Cc1c(Cl)cccc1Cl | inactive
31 | CC(C)=CC1C(C(=O)OCc2coc(Cc3ccccc3)c2)C1(C)C (stereo not given) | inactive
32 | CC(C)N1C(=O)N(c2ccccc2)CSC1=NC(C)(C)C | inactive
33 | CC(C)Oc1cccc(NC(=O)c2ccccc2C(F)(F)F)c1 | inactive
34 | CC1(C)C(C(=O)OC(C#N)c2cccc(Oc3ccccc3)c2)C1(C)C (stereo not given) | inactive
35 | COCC(C)N(C(=O)CCl)c1c(C)csc1C (stereo not given) | inactive
36 | CC1(C)CCC(=Cc2ccc(Cl)cc2)C1(O)Cn1cncn1 (stereo not given) | inactive
37 | O=P(O)(O)CCCl | inactive
38 | CCOP(=S)(OCC)Oc1nc(Cl)n(C(C)C)n1 | inactive
39 | CN=C=S | inactive
40 | CC(C)C1(C)N=C(c2ncccc2C(=O)O)NC1=O (stereo not given) | inactive
